Measurements published in ChEMBL document CHEMBL1157539, “Thousands of chemical starting points for antimalarial lead identification” (Nature, 2010).

Tests used:
Type in all cases: functional
Plasmodium falciparum [1] = assay: GSK_TCMDC: Inhibition of Plasmodium falciparum 3D7 in whole red blood cells, using parasite LDH activity as an index of growth. Test compounds present at 2uM
Plasmodium falciparum [2] = assay: GSK_TCMDC: Inhibition of Plasmodium falciparum Dd2 in whole red blood cells, using parasite LDH activity as an index of growth. Test compounds present at 2uM
HepG2 = assay: GSK_TCMDC: Percent inhibition of human HepG2 cell line. Test compounds present at 10uM.

Row | Compound | Inhibition (Plasmodium falciparum [1]) [%] | Inhibition (Plasmodium falciparum [2]) [%] | Inhibition (HepG2) [%]
1 | Nc1nc(N)c2cc(C(F)(F)F)ccc2n1 | 80 | 1 | 8
2 | Cc1[nH]c(C)c(-c2ccc(-c3ccc(Cl)cc3)nc2)c(=O)c1Br | 97 | 96 | 21
3 | CC(C)NC(=O)c1cccc(-c2cccc(OCCN3CCSCC3c3ccccc3)c2)c1 (stereo not drawn) | 89 | 45 | 24
4 | COc1ccc2nccc([C@@H](O)CN3CCC(NCc4ccc5c(c4)NC(=O)C(C)S5)CC3)c2c1.O=C(O)C(=O)O (stereo partly drawn) | 99 | 72 | 7
5 | COc1ccccc1CCC(C)(C)NC(=O)CC(CCc1ccccc1)Nc1ccc(C#N)c2ccccc12 (stereo not drawn) | 94 | 65 | 6
6 | N#Cc1ccc(/C=C/C(=O)NCCCCCN2CCCN(C(=O)Nc3ccc(Cl)c(C(F)(F)F)c3)CC2)cc1 | 98 | 13 | 28
7 | FC(F)(F)c1cnc(Sc2nnc(-c3ccco3)o2)c(Cl)c1 | 98 | 97 | 0
8 | CCN(CCO)CCCC(C)Nc1ccnc2cc(Cl)ccc12.O=S(=O)(O)O (stereo not drawn) [HYDROXYCHLOROQUINE SULFATE] | 99 | 0 | 3
9 | COc1ccccc1NC(=O)Nc1cccc(-c2ccc(-c3nc4cc(C(F)(F)F)ccc4[nH]3)cc2)c1 | 100 | 76 | 28
10 | CCc1cn2c3c(cc(C(=O)N[C@@H](Cc4ccccc4)[C@H](O)CNCc4cccc(C)c4)cc13)N(C)S(=O)(=O)CC2.O=CO | 96 | 98 | 5
11 | Cc1nc(-c2cccc(Nc3nccc(NCC(O)c4ccccc4)n3)c2)cs1 (stereo not drawn) | 99 | 82 | 43
12 | CC(C)CNCc1cccc(-c2cccc(CN(CCCN3CCN(C)CC3)C(=O)/C=C/c3ccccc3)c2)c1.O=C(O)C(F)(F)F | 90 | 88 | 44
13 | O=C(Nc1ccc(C(F)(F)F)cc1)Nc1ccccc1N1CCNCC1.O=C(O)C(F)(F)F | 94 | 69 | 39
14 | CN(C)CCOc1cc(NC(=O)Nc2ccc(-c3ccccc3)cc2)ccc1I | 100 | 45 | 9
15 | COc1ccc(CCNCCCCCCNCCc2ccc(Cl)c(Cl)c2)cc1OC.Cl | 100 | 10 | 59
16 | O=C(C1CCCC1)N1CCOC(CCN2CCC(c3ccccc3)CC2)(c2ccc(Cl)c(Cl)c2)C1 (stereo not drawn) | 88 | 77 | 16

Row | Compound | Inhibition (Plasmodium falciparum [1]) [%] | Inhibition (Plasmodium falciparum [2]) [%] | Inhibition (HepG2) [%]
17 | O=C(NC1CCN(Cc2ccsc2)CC1)c1ccc(-c2cccc(C(F)(F)F)c2)s1.O=C(O)C(F)(F)F | 88 | 3 | 48
18 | Br.COc1cc(CCON2C(N)=NC(N)=NC2(C)C)cc(OC)c1OC | 93 | 95 | 59
19 | CCC(CC)(Cc1ccccc1)NC(=O)[C@H](Cc1ccc(OC)c(OC)c1)Nc1ccc(C#N)c2ccccc12.O=C(O)C(F)(F)F | 90 | 69 | 16
20 | Cc1cc(N2CCNCC2)c2cc(NC(=O)Nc3ccc(Cl)c(Cl)c3)ccc2n1.Cl | 100 | 86 | 23
21 | O=S(=O)(ON=C1CCc2ccccc21)c1ccc(Cl)cc1 | 100 | 79 | 0
22 | CC(C)(C)c1ccc(CNC(=O)c2cc(CNC3CCNCC3)ccc2O)cc1 | 96 | 8 | 6
23 | COC(=O)c1c(NC(=O)c2cccc(C(F)(F)F)c2)sc2c1CCN(Cc1ccccc1)C2.Cl | 84 | 61 | 9
24 | CCOC(=O)c1ccc(NC(=O)N[C@H]2CCN(CCCCCNC(=O)/C=C/c3ccc(Cl)c(Cl)c3)C2)cc1 | 98 | 1 | 21
25 | O=C(Nc1ccc(OC2CCN(Cc3ccsc3)CC2)c(Cl)c1)c1ccco1.O=C(O)C(F)(F)F | 87 | 85 | 7
26 | Cc1cc(=NN=Cc2cccc(F)c2)c2ccc(F)cc2[nH]1 | 100 | 99 | 2
27 | O=C(Nc1cc(Cl)cc(Cl)c1)Nc1ccccc1C(=O)NC1CCCCC1 | 100 | 100 | 12
28 | COc1cc2ncnc(NCCc3ccccc3Cl)c2cc1OC | 88 | 11 | 0
29 | O=C(Nc1ccc(OC2CCN(Cc3ccco3)CC2)c(Cl)c1)c1ccc2ncccc2c1.O=C(O)C(F)(F)F | 97 | 40 | 0
30 | CN(C)CCNCc1cccc(-c2ccc3c(Nc4ccc(Oc5ccccn5)cc4)ccnc3c2)c1 | 99 | 100 | 27
31 | N=C1NC(=N)N(OCCCCCCON2C(=N)NC(=N)NC2C=Cc2ccccc2)C(C=Cc2ccccc2)N1 (stereo not drawn) | 97 | 94 | 17
